Only some compounds are listed: those with a hit (about 4.3% of all), similar ones and a draw of the others.
Peg3 prom inh – inhibitors of Peg3 promoter | HeLa PEG-Prom luciferase reporter, luminescence, overnight | inhibition, % at 20 µM | actives 1.7% (n = 360,000);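 active = inhibition of at least 50% at 20 µM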
TRPM1 prom inh – reduces MITF-dependent TRPM1 promoter luciferase signal; SK-MEL-5 TRPM1 promoter luciferase, 24 h; inhibition, % at 12.5 µM; actives 0.83% (n = 330,000);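 active = mean inhibition across replicates of 60% or more, whatever share of single replicates reaches that level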
CHOP inhibitor – inhibitors of CHOP induction in ER stress response; inhibition, % at 10 µM; actives 3.8% (n = 220,000); CHO-K1 CHOP-promoter luciferase, tunicamycin-induced, 15-18 h;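 active = compounds that reduced the stress-induced luciferase reporter signal by more than about 70% of percent inhibition, limit read from the data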;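 also: 0% = tunicamycin plus vehicle and 100% = wells without tunicamycin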
CF NFkB inh – cystic fibrosis NF-kB activation inhibition; KKLEB NF-kB-GFP reporter, PAF-induced, GFP fluorescence overnight; inhibition, % at 5 µM; actives 0.86% (n = 360,000); AID 588850;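 active = at least 50% inhibition at 5 µM, scaled per plate between neutral and stimulator controls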;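 also: PAF is a Pseudomonas aeruginosa culture filtrate used as stimulus; plate controls were PAF-stimulated DMSO wells for no effect and unstimulated DMSO wells for full effect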
KKLEB tox – counter-screen for CF NF-kB inhibitors: cytotoxicity. actives 0.36% (n = 360,000). activity change (cytotoxicity), % at 5 µM. KKLEB CF airway cells viability, ATPlite luminescence, overnight; hits give low values; cells stimulated with P. aeruginosa culture filtrate;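 active = corrected activity change at or below -50% at 5 µM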
HIF-2a block – HIF-2a inhibition; inhibition, % at 18.8 µM; actives 0.72% (n = 360,000); 786-0 RCC cells HIF-2a reporter, luciferase luminescence, overnight;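 active = inhibition of the luminescence signal of 40% or more relative to plate controls, in a single-dose primary screen at 18.75 µM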
CF NFkB conf – CF NF-kB inhibition confirmation, single concentration; shares compounds with CF NFkB inh; KKLEB CF airway cells, PAF-induced NF-kB-GFP fluorescence, overnight; inhibition, % at 5 µM; actives 64% (n = 1,300); in the data active = inhibition above about 40%;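 also: stimulus PAF is a Pseudomonas aeruginosa filtrate and not platelet activating factor; plate controls were DMSO wells with stimulus for no effect and unstimulated DMSO wells for full effect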
Active calls of the source: *; x = no result shown.

SMILES	Peg3 prom inh	TRPM1 prom inh	CHOP inhibitor	CF NFkB inh	KKLEB tox	HIF-2a block	CF NFkB conf
Cc1ccc(C(=O)c2cc([N+](=O)[O-])ccc2N2CCCCC2)c(C)c1	17	31	-33	63*	-50	30	83*
Clc1cncc(Cl)c1N/N=C/c1ccncc1	-12	11	49	81*	-42	14	78*
Cc1nn(-c2ccccc2)c(N2CCCC2)c1/C=N/NC(=O)c1cc(-c2ccccc2)nc2ccccc12	55*	8	35	55*	-8	20	66*
Clc1ccc(Cn2ncc3c(N4CCN(c5ccccc5)CC4)ncnc32)cc1	92*	x	x	91*	-36	-29	100*
Brc1cccc(CSc2nnc(-c3ccncc3)o2)c1	-3	4	50	59*	10	-9	69*
COc1cccc2c(SCC(=O)N/N=C/c3ccccc3)cc(C)nc12	27	17	13	54*	-29	31	61*
O=c1cc(-c2ccccc2Cl)oc2cc(O)cc(O)c12	-233	-42	28	66*	-1	-128	77*
CCCn1c(SCC(=O)NC2CCCCC2)nnc1C1CC1	-2	2	x	22	-22	17	x
CC(NC(=O)c1ccnn1C)C1CCCO1 (stereo not given)	10	14	9	-13	15	15	x
Cc1cc([N+](=O)[O-])nn1CCCC(=O)Nc1cc(Cl)ccc1Cl	-4	-8	-16	1	-18	-5	x
CCOC(=O)[C@H]1[C@H]2COc3ccc(Br)cc3[C@@H]2N2C(=O)c3ccc(Cl)cc3NC(=O)[C@@]12C	20	-4	x	5	4	4	x
O=C(O)c1cccc(NC2=C(Cl)C(=O)c3ccccc3C2=O)c1	-128	36	-72	-12	-1	-81	x
Cc1nc2ccccc2n1CCc1nc2c3ccccc3nc(SCC#N)n2n1	x	x	-26	x	x	x	x
O=C(CC12CC3CC(CC(C3)C1)C2)Nc1nncs1	36	2	x	50*	-5	19	61*
CN(c1ncnc(N)c1[N+](=O)[O-])C1CCS(=O)(=O)C1 (stereo not given)	-3	-37	39	51*	-14	8	61*
O=Nc1c(O)n(Cc2c(Cl)cccc2Cl)c2ccccc12	39	4	91*	56*	-24	25	67*
Cn1cccc1C(=O)NC(=O)COC(=O)c1ccc(S(C)(=O)=O)c([N+](=O)[O-])c1	102*	86*	x	67*	-18	36	59*
CCN(CC)CCNC(=O)c1ccc(NC(=O)C2CCN(c3ncnc4sc(C)c(C)c34)CC2)cc1	80*	-31	x	55*	-18	28	56*
CC1=Nc2ccccc2/C1=C/c1c(C)[nH]c2ccccc12	91*	49	x	53*	-22	25	-60
CCOC(=O)c1cc(-c2ccccc2)sc1NC(=O)CN1C(=O)c2ccccc2C1=O	0	4	x	-1	4	-7	x
CCOc1ccccc1Oc1cn[nH]c1-c1ccc(O)cc1O	30	18	x	-4	-1	11	x
Cc1ccc(S(=O)(=O)N(C)C[C@@H]2Oc3ccc(NC(=O)CCC(F)(F)F)cc3CC(=O)N([C@@H](C)CO)C[C@@H]2C)cc1	9	43	x	53*	-18	9	43*
C[C@H](CO)N1C[C@H](C)[C@@H](CN(C)C(=O)Nc2ccc3c(c2)OCO3)Oc2c(NC(=O)Nc3ccc(C(F)(F)F)cc3)cccc2C1=O	60*	10	x	80*	-18	-20	91*
NC(=O)c1ccsc1NC(=O)c1ccc([N+](=O)[O-])o1	47	67*	x	59*	-29	-22	-15
Cn1c(N)c(C(=O)COC(=O)Cc2cccc(C(F)(F)F)c2)c(=O)n(C)c1=O	-1	-4	x	14	-5	-4	x
SMILES	Peg3 prom inh	TRPM1 prom inh	CHOP inhibitor	CF NFkB inh	KKLEB tox	HIF-2a block	CF NFkB conf
N=c1c(S(=O)(=O)c2ccc(Br)cc2)cc2c(=O)n3ccccc3nc2n1Cc1ccco1	41	6	x	82*	-18	13	12
COc1ccccc1/C=C/C(=O)Nc1cccnc1Cl	-204	-66	x	13	-11	-240	x
NC(=O)c1sc2nc3c(c(-c4ccco4)c2c1N)CCCC3	11	-12	66	65*	-11	22	80*
C[C@H](NC(=O)C1CCN(C(=O)[C@H](Cc2ccccc2)NC(=O)OC(C)(C)C)CC1)C(=O)O	-5	0	x	-5	8	11	x
COC(=O)c1ccccc1NC(=O)CSc1nc2ccsc2c(=O)n1Cc1ccc(C(=O)O)cc1	-6	x	x	-8	-4	11	x
COC(=O)N1C(=O)[C@@](Cc2ccccc2)(c2ccccc2)N1C(=O)OC	25	38	x	57*	-10	7	55*
COc1ccc(-c2ccc(C(=O)C3CC3)cc2)cc1	-263	-109	x	-13	-3	-293	x
CCC1(O)CC2CN(CCc3c([nH]c4ccccc34)C(C(=O)OC)(c3cc4c(cc3OC)N(C=O)C3C(O)(C(=O)OC)C(OC(C)=O)C5(CC)C=CCN6CCC43C65)C2)C1 (stereo not given)	-22	52	x	58*	-8	32	92*
NS(=O)(=O)c1ccc(CCNc2ccn3nc(-c4ccc(OCCN5CCOCC5)cc4)cc3n2)cc1	32	x	x	13	-7	-7	x
CC(=O)OCCN1c2ccccc2Sc2cnccc21	26	x	x	65*	-3	24	67*
CCCN(CC(=O)NC(=O)NCc1ccccc1)CC(=O)Nc1ccc(F)c(F)c1F	27	x	x	-6	1	0	x
CC[C@@]1(c2ccccc2)C(=O)N(C(=O)OC)N1C(=O)OC	12	27	x	12	6	9	x
O=S(=O)(c1ccccc1)N1CCN(c2cccc(Cl)c2)CC1	3	-4	x	-14	14	-1	x
Cc1c(CN(C)C)c2c(n1C)C(=O)c1ccc(Br)cc1-2	6	4	11	6	-3	12	x
OCCCNc1ncnc2scc(-c3ccc(Cl)cc3)c12	23	2	x	63*	-11	24	81*
C=CC[C@@H](CC(=O)OC(C)(C)C)C(=O)OC[C@H]1CCCN1C(=O)[C@@H](CC=C)CC(=O)N(CCO)Cc1ccccc1	5	-8	x	9	-7	8	x
COC(=O)[C@]12CCCCC=C1N(Cc1ccc(Cl)cc1Cl)C(=O)[C@H](CC(=O)N1CCC(c3ccccc3)CC1)C2	x	x	x	x	x	2	x
CC(=O)NC(CC(C)C)C(=O)NC(Cc1ccccc1)C(=O)CCl (stereo not given)	32	52	x	52*	-21	-9	56*
C[C@H](NC(=O)c1ccco1)C(=O)N1CCN(c2ccc(C(F)(F)F)cn2)CC1	4	-6	x	-3	0	7	x
O=C(Nc1ccc(Oc2ccccc2)cc1)c1ccc2sc([C@H]3C[C@H](O)[C@@H](CO)O3)nc2c1	-27	x	x	54*	6	-97	46*
CC1=NN(c2nc(-c3ccc(C)cc3)cs2)C(=O)C1N=Nc1cccc(O)c1 (stereo not given)	27	7	65	41	9	-21	x

Screening results (PubChem)
